Compound activity: PubChem, National Center for Advancing Translational Sciences (NCATS)
Pol beta inh – qHTS Assay for Inhibitors of DNA Polymerase Beta; P06746; Pol beta primer extension/strand displacement, fluorescence kinetic; Potency, µM (series often up to 114 µM), actives largely listed as inhibitors; 340,000 compounds, 1.3% hits; AID 485314, 2010
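Values derive from four-parameter Hill fits of normalized kinetic data: reads at 0 and 10 min following addition of 50 nM substrate to 10 nM Pol beta preincubated 15 min with compound.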
WRN inhibitor – qHTS for Inhibitors of WRN Helicase. WRN helicase unwinding, fluorescent forked duplex, kinetic. Potency, µM (highest dose often 114 µM), usual class: inhibitors. 360,000 compounds, 0.46% hits. AID 651768, 2012; further: nearly all actives have a fitted effect of over 55% in size
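Kinetic red-fluorescence monitoring (525/598 nm) tracks WRN helicase activity after 100 nM fluorophore-quencher forked duplex and 2 mM ATP are added to 20 nM enzyme pretreated 15 min at room temperature with compound.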
Pol eta inh-1 – qHTS for Inhibitors of Polymerase Eta | 390,000 compounds, 1.2% hits | DNA polymerase eta (Homo sapiens), Q9Y253 | recombinant Pol eta, fluorescent DNA replication assay | Potency, µM (highest dose often 114 µM), actives largely listed as inhibitors
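Pol eta at 10 nM preincubated with compounds 15 min at room temperature; reaction started with fluorescent substrate (50 nM final) and read kinetically at 0 and 10 min.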
Pol kappa inh-1 – qHTS for Inhibitors of Polymerase Kappa; AID 588579, 2011; DNA polymerase kappa (Homo sapiens), Q9UBT6; Potency, µM (series often up to 107 µM), most hits filed as inhibitors; purified Pol kappa, fluorescent DNA synthesis assay, 10 min; 400,000 compounds, 0.53% hits
Target sequence (Q9UBT6 whole entry, looked up): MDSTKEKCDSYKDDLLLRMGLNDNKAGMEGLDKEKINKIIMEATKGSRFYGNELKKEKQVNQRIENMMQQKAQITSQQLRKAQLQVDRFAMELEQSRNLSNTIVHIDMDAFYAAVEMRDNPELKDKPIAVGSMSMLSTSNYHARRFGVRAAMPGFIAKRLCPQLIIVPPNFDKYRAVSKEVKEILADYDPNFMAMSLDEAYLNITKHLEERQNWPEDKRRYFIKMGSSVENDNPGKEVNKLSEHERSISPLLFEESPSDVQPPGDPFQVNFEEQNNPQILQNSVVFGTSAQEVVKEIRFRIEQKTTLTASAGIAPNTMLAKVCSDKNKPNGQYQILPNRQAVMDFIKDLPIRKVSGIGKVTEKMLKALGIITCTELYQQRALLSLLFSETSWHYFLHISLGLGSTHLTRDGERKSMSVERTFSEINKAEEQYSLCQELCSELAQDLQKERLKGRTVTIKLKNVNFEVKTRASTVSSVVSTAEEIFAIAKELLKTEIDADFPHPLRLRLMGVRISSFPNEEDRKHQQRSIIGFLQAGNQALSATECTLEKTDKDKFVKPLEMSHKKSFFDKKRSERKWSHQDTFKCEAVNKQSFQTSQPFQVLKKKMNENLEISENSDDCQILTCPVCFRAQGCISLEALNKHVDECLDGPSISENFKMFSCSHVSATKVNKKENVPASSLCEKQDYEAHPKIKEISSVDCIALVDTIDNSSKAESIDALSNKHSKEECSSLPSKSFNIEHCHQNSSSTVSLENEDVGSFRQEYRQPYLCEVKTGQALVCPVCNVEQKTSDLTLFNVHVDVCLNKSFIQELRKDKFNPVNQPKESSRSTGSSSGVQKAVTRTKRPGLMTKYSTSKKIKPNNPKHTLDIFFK
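First, compounds were pin-transferred onto 10 nM Pol kappa. After 15 min at room temperature, substrate was added to 50 nM final. Fluorescence was then measured kinetically at 0 and 10 min.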
L3MBTL1 inh – qHTS Assay for the Inhibitors of L3MBTL1 | Lethal(3)malignant brain tumor-like protein 1 (Homo sapiens), Q9Y468 | AlphaScreen L3MBTL1–H3K9me1 peptide binding | Potency, µM (top dose mostly 57.1 µM), hits mostly inhibitors | 230,000 compounds, 0.66% hits; further: nearly all actives have a fitted effect of over 60% in size
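Read-out is AlphaScreen signal from streptavidin donor and nickel chelate acceptor beads (10 ug/mL final each) bridging L3MBTL1 (50 nM) and biotinylated K9-monomethylated H3(1-15) peptide (75 nM), after 30 min compound exposure at room temperature.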
Pol iota inh – qHTS for Inhibitors of Polymerase Iota | DNA polymerase iota (Homo sapiens), Q9UNA4 | Pol iota fluorescent replication assay, 10 min | Potency, µM (top dose mostly 115 µM), actives largely listed as inhibitors | 390,000 compounds, 1% hits
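Fluorescent replication assay read twice, at 0 min and 10 min after adding 50 nM (final) substrate. Enzyme (10 nM) and compounds were first incubated 15 min at room temperature; enzyme-free buffer wells were negative controls.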
TbPGK inh – qHTS for inhibitors of Phosphogylcerate Kinase: Hit Validation Screen; shares compounds with Pol kappa inh-1; TbPGK coupled GAPDH assay, Kinase-Glo luminescence; Potency, µM (titrated, usually from 57.5 µM), usual class: inhibitors; 500 compounds, 79% hits; further: nearly all actives have a fitted effect of over 65% in size
POLI cherry-pick – qHTS for Inhibitors of Polymerase Iota: Confirmatory Assay for Cherry-picked Compounds; shares compounds with Pol kappa inh-1; Pol iota primer extension, TAMRA/BHQ fluorescence; Potency, µM, actives largely listed as inhibitors; 1,500 compounds, 77% hits; AID 720496, 2013
Pol kappa inh-2 – qHTS for Inhibitors of Polymerase Kappa: Confirmatory Assay for Cherry-picked Compounds | shares compounds with Pol eta inh-1 | purified Pol-kappa, fluorescent strand-displacement substrate | Potency, µM, usual class: inhibitors | 920 compounds, 76% hits
Pol eta inh-2 – qHTS for Inhibitors of Polymerase Eta: Confirmatory Assay for Cherry-picked Compounds; Pol eta primer extension, TAMRA/BHQ fluorescence, 10 min; shares compounds with Pol eta inh-1; Potency, µM, hits mostly inhibitors; 2,600 compounds, 64% hits
Of the large screens only hits and unclear results are named; the others gave an inactive call (follow-up assays come after a bar, where shown). Compounds with a hit are over-represented: about 2.5% of the library has one in this group of screens. The call rests on the fitted dose curve; in most records, active means well fitted curve in the direction sought with a large enough effect; inconclusive means small, poorly fitted or top-dose-only effect, or another doubt; inactive means no such curve, though single readings can be large; an effect the other way counts as inactive or inconclusive.

Cn1cccc1CC(=O)N/N=C/C=C/c1ccco1	Pol beta inh 25µM, WRN inhibitor inconclusive, Pol eta inh-1 inconclusive, Pol kappa inh-1 35µM, L3MBTL1 inh 25µM, Pol iota inh 18µM | POLI cherry-pick 67 | Pol kappa inh-2 38 | Pol eta inh-2 inconclusive
CN(/N=C/c1ccc(-c2ccc([N+](=O)[O-])cc2)o1)c1ccccc1	none
N#C/C(=C/c1ccc(-c2ccccc2[N+](=O)[O-])o1)C(N)=O	Pol beta inh inconclusive
O=[N+]([O-])c1cc(Cl)cc(/C=N/NC(=S)Nc2ccc(S(=O)(=O)N3CCOCC3)cc2)c1O	Pol beta inh inconclusive, Pol eta inh-1 79µM, Pol kappa inh-1 inconclusive, L3MBTL1 inh 3.5µM, Pol iota inh inconclusive | POLI cherry-pick inconclusive | Pol eta inh-2 inconclusive
O=C(COC(=O)c1ccccc1)Nc1ccc2[nH]c(=O)[nH]c2c1	none (no result: Pol beta inh)
Cc1ccnc2nc(C(=O)Nc3nnc(-c4ccc(Cl)cc4)o3)nn12	Pol beta inh inconclusive, Pol eta inh-1 inconclusive, Pol kappa inh-1 inconclusive, Pol iota inh inconclusive (no result: L3MBTL1 inh) | POLI cherry-pick 42.3 | Pol eta inh-2 inconclusive
N=C1/C(=C/c2ccc(-c3cccc(C(=O)O)c3)o2)C(=O)N=C2SC(CC(=O)N3CCOCC3)=NN12	Pol beta inh inconclusive, WRN inhibitor 22.4µM, Pol eta inh-1 3.55µM, Pol kappa inh-1 inconclusive, Pol iota inh 3.55µM (no result: L3MBTL1 inh) | POLI cherry-pick 16.8 | Pol eta inh-2 4.78
O=C1CC(=O)OC(c2ccc([N+](=O)[O-])cc2)O1	none (no result: Pol beta inh, Pol kappa inh-1, L3MBTL1 inh, Pol iota inh)
O=C(CSc1nnc(SCc2ccccc2)s1)N/N=C/C=C\c1ccco1	Pol beta inh 7.1µM, WRN inhibitor inconclusive, Pol eta inh-1 20µM, Pol kappa inh-1 28µM, L3MBTL1 inh 13µM, Pol iota inh inconclusive | POLI cherry-pick 42 | Pol eta inh-2 43
COc1ccc(N2Cc3cccc(C(=O)Nc4ccc(C(C)C)cc4)c3C2=O)cc1	Pol beta inh 11.2µM, Pol kappa inh-1 inconclusive, Pol iota inh 56.2µM (no result: WRN inhibitor, Pol eta inh-1, L3MBTL1 inh) | POLI cherry-pick inconclusive | Pol kappa inh-2 29.9 | Pol eta inh-2 inconclusive
O=C(O)CN1C(=O)/C(=C\c2cc(Br)ccc2OCc2ccc(Cl)cc2)SC1=S	Pol beta inh inconclusive, WRN inhibitor 56µM, Pol eta inh-1 22µM (no result: L3MBTL1 inh) | POLI cherry-pick inconclusive | Pol eta inh-2 48
COc1cc(OC)c(-c2c3cc(O)c(=O)cc-3oc3cc(O)c(O)cc23)cc1OC	Pol beta inh 20µM, WRN inhibitor 2.38µM, Pol kappa inh-1 inconclusive, L3MBTL1 inh 0.794µM (no result: Pol eta inh-1, Pol iota inh) | POLI cherry-pick 1.34 | Pol kappa inh-2 18.9 | Pol eta inh-2 67.5
CN(C(=O)c1cc2sccc2n1C)C1CCCCC1	none
COc1cc(/C=C2\SC(=O)N(c3cccc(Cl)c3)C2=O)cc([N+](=O)[O-])c1O	Pol beta inh 6.3µM, WRN inhibitor 50µM, Pol eta inh-1 inconclusive, Pol kappa inh-1 inconclusive, Pol iota inh 6.3µM | TbPGK inh 4.6µM | POLI cherry-pick 38 | Pol kappa inh-2 4.2 | Pol eta inh-2 inconclusive
CCN(CC)c1ccc(/C=C(\C#N)C(=O)c2ccc(Br)cc2)cc1	Pol beta inh 39.8µM, WRN inhibitor 28.2µM, Pol eta inh-1 inconclusive, Pol kappa inh-1 22.4µM, Pol iota inh inconclusive | POLI cherry-pick 67 | Pol kappa inh-2 67 | Pol eta inh-2 42.6
Cc1ccc2oc(=O)c3cc(C(=O)NCCCN4CCc5ccccc5C4)sc3c2c1	none
COc1ccc(C(=O)C2CCCN(C(=O)CCNC(C)=O)C2)cc1OC (stereo not given)	none
O=C(O)c1ccc(O)cc1	none (no result: Pol beta inh, WRN inhibitor, Pol eta inh-1, L3MBTL1 inh, Pol iota inh)
O=Cc1coc2ccc3ccccc3c2c1=O	Pol beta inh inconclusive, WRN inhibitor inconclusive | TbPGK inh inconclusive
O=C1C(=C(I)I)c2ccccc2-c2ccccc21	WRN inhibitor inconclusive, Pol eta inh-1 22.4µM, Pol iota inh inconclusive (no result: Pol beta inh, L3MBTL1 inh) | POLI cherry-pick 21.2 | Pol eta inh-2 23.9
CCCn1c(NC(=O)CN2C(=O)NC3(CCCC3)C2=O)nc2ccccc21	L3MBTL1 inh inconclusive (no result: Pol beta inh)
CCCCn1c(N)c(N(CCOC)C(=O)c2cc(-c3ccco3)nc3ccccc23)c(=O)[nH]c1=O	WRN inhibitor inconclusive, Pol eta inh-1 11µM, Pol kappa inh-1 89µM, L3MBTL1 inh inconclusive, Pol iota inh 20µM (no result: Pol beta inh) | POLI cherry-pick inconclusive | Pol eta inh-2 inconclusive
CCn1nc(-c2ccc(C)cc2)nc2c(=O)n(C)c(=O)nc1-2	none (no result: Pol beta inh, WRN inhibitor, Pol eta inh-1, L3MBTL1 inh) | POLI cherry-pick 2.38 | Pol eta inh-2 1.69
CCNc1nc(NCC)n2c(SCC(=O)Nc3ccc(OC)c(OC)c3)nnc2n1	Pol eta inh-1 inconclusive (no result: Pol beta inh)
COc1ccc(CNC(=O)COC(=O)c2ccc(S(=O)(=O)NCc3ccco3)cc2)cc1	Pol eta inh-1 32µM, Pol kappa inh-1 inconclusive, L3MBTL1 inh inconclusive, Pol iota inh 50µM (no result: Pol beta inh) | POLI cherry-pick inconclusive | Pol eta inh-2 67
COC(CNC(=O)C1CCN(S(=O)(=O)c2ccc3nc4c(c(C(=O)O)c3c2)CC(C)CC4)CC1)OC (stereo not given)	Pol eta inh-1 14.1µM, Pol kappa inh-1 inconclusive, Pol iota inh inconclusive (no result: L3MBTL1 inh) | POLI cherry-pick 21.2 | Pol eta inh-2 5.36
